In PubChem BioAssay AID743364 (National Center for Advancing Translational Sciences (NCATS), 2014):
Values without a mark were called inactive. Calls follow the shape of the dose curve; as a rule, active = well fitted curve in the direction sought with a large enough effect; inactive = no such curve, though single readings can be large or run the other way.

test: qHTS profiling of inhibitors of Plasmodium falciparum (3D7) proliferation (acoustic dispense); conditions: P. falciparum 3D7 in erythrocytes, SYBR Green, 72 h; series mostly up to 49.8 µM; activity change: at the top concentration

SMILES | activity change
CC[C@@]1(O)C[C@H](O[C@H]2C[C@H](N(C)C)[C@H](O[C@H]3C[C@H](O)[C@H](O[C@H]4CCC(=O)[C@H](C)O4)[C@H](C)O3)[C@H](C)O2)c2c(cc3c(c2O)C(=O)c2c(O)cccc2C3=O)[C@@H]1C(=O)OC | -2.95%
CN(C)c1ccc2nc3ccc(=[N+](C)C)cc-3sc2c1 | 26%
CO[C@H]1O[C@@H]2O[C@@]3(C)CC[C@@H]4[C@@H](C)CC[C@@H]([C@H]1C)[C@@]24OO3 | -0.464%
COc1cc([C@@H]2c3cc4c(cc3[C@@H](O[C@@H]3O[C@@H]5CO[C@@H](c6cccs6)O[C@@H]5[C@H](O)[C@@H]3O)[C@H]3COC(=O)[C@H]23)OCO4)cc(OC)c1O | -0.633%
O=C(Nc1ccc([N+](=O)[O-])cc1Cl)c1cc(Cl)ccc1O | 78.1%
CC(C=CC(=O)NO)=C[C@@H](C)C(=O)c1ccc(N(C)C)cc1 | -1.51%
COC(=O)[C@]12CCC(C)(C)C[C@@H]1[C@@H]1C(=O)C=C3[C@@]4(C)C=C(C#N)C(=O)C(C)(C)[C@@H]4CC[C@@]3(C)[C@]1(C)CC2 | 58.1%
CCN(CC)CCCC(C)Nc1ccnc2cc(Cl)ccc12 (configuration not stated) | -1.35%
CCN(CC)CCNC(=O)c1c(C)[nH]c(C=C2C(=O)Nc3ccc(F)cc32)c1C | 9.21% [at 100 µM]
CCN[C@H]1C[C@H](C)S(=O)(=O)c2sc(S(N)(=O)=O)cc21 | -1.4%
Cc1nc2c(C#N)cccc2n1-c1ccc(C(=O)NC2CC2)s1 | 4.45%
CS[C@H]1SC[C@@H]2C(=O)N(C)[C@H](C(C)C)C(=O)OC[C@H](NC(=O)c3cnc4ccccc4n3)C(=O)N[C@H](C)C(=O)N(C)[C@@H]1C(=O)N(C)[C@H](C(C)C)C(=O)OC[C@H](NC(=O)c1cnc3ccccc3n1)C(=O)N[C@H](C)C(=O)N2C | -0.723%
